These results are taken from ChEMBL document CHEMBL4513134, “CO-ADD screening of University of Queensland (Australia) compounds” (2021).

Results with a measured potency or affinity are listed apart.

One experiment deals with Staphylococcus aureus. The following applies: Concentration 32 ug.mL-1; ASSAY_TEST Inhibition of Bacterial Growth; detection method Absorption (OD600); MEDIA CAMHB; plate type 384well; NBS; CORNING #3640; time 18 hr.
The next experiment relates to Escherichia coli. The settings on record: Concentration 32 ug.mL-1; ASSAY_TEST Inhibition of Bacterial Growth; detection method Absorption (OD600); MEDIA CAMHB; plate type 384well; NBS; CORNING #3640; time 18 hr.

The Inhibition is the change of the read-out against control, counted positive when it falls. In the case of `Cn1c([N+](=O)[O-])cnc1C(=O)NC1CC1`, the Inhibition in the experiment with Staphylococcus aureus was -13.42%; with Escherichia coli, -3.03%.

Turning to `Cc1ccc(CCNC(=O)c2ncc([N+](=O)[O-])n2C)cc1`, the Inhibition in the experiment with Staphylococcus aureus was 48.13%; in the experiment with Escherichia coli, 11.97%.

As to `CC(NC(=O)c1ncc([N+](=O)[O-])n1C)c1ccc(F)cc1` (stereo not given), the values for the Inhibition in the experiment with Staphylococcus aureus and in the experiment on Escherichia coli were 34.68% and 2.11%, respectively.

In the case of `Cn1c([N+](=O)[O-])cnc1C(=O)NCc1ccc(F)cc1`, the Inhibition in the experiment with Staphylococcus aureus was 28.26%; in the experiment with Escherichia coli, 3.69%.

Take `Cn1c([N+](=O)[O-])cnc1C(=O)NCc1cccc(OC(F)(F)F)c1`: the Inhibition in the experiment with Staphylococcus aureus is reported as 39.06%; with Escherichia coli it was 5.07%.

Regarding `Cn1c([N+](=O)[O-])cnc1C(=O)N1CCOCC1`, the figures for the Inhibition in the experiment on Staphylococcus aureus and in the experiment on Escherichia coli were 46.51% and 8.52%, respectively.

With `Cn1c([N+](=O)[O-])cnc1C(=O)NCc1ccccn1.O=C(O)C(F)(F)F`, the Inhibition is recorded as 45.26% in the experiment with Staphylococcus aureus and -0.31% in the experiment with Escherichia coli.

For `CN(C)C(=O)c1ncc([N+](=O)[O-])n1C`, the Inhibition is listed as 42.28% with Staphylococcus aureus and 6.99% in the experiment with Escherichia coli.

Turning to `Cn1c([N+](=O)[O-])cnc1C(=O)NCc1ccc(OC(F)(F)F)cc1`, the Inhibition in the experiment on Staphylococcus aureus turned out to be 35.57%; with Escherichia coli, 3.65%.

For `Cn1c([N+](=O)[O-])cnc1C(=O)N1CCCC1`, the results for the Inhibition in the experiment with Staphylococcus aureus and with Escherichia coli were 47.23% and 5.01%, respectively.
